In ChEMBL document CHEMBL4513216, “Probing the Open Global Health Chemical Diversity Library for Multistage-Active Starting Points for Next-Generation Antimalarials” (ACS Infect Dis, 2020) one finds INHIBITION data, which are given here for 54 compounds.

Molecules are shown by their SMILES. Hit rate of the full screen: of about 69,000 compounds, about 8,600 (12%) showed an effect of 50% or more. This excerpt belongs to a sample that is enriched for strong results.

This assay concerns Plasmodium berghei. Briefly: Screen against P. berghei liver stage (PbLuc), transformed with Luciferase, at 10uM. In kind it is functional, HepG2. The settings on record: tested at 10 uM.
As for `CC1CN(CC(=O)NC(=O)NCc2cccs2)CCN1CC(F)(F)F` (centres undefined), the INHIBITION is listed as 3.03%.

With `CCn1nc(C)cc1C(=O)OCCNC(=O)c1ccccc1`, the INHIBITION is listed as -1.95%.

With `CC(=O)CN1CCC2(CC1)c1ccccc1[C@@H](N1CCSCC1)[C@@H]2O`, the INHIBITION is given as 22.3%.

Consider `CN(CC(=O)N1CCCC1c1ccccn1)Cc1ccccc1` (centres undefined), for which the INHIBITION was 26.6%.

As for `C[C@@H]1C[C@@H]2CCN(Cc3nccs3)C[C@H]2O1`, the INHIBITION is recorded as 40.8%.

On to `O=C(O)c1ccc(CN2CCC(c3ccnc4ccnn34)CC2)cc1`, for which the INHIBITION amounted to 13.5%.

For the compound `O=C(N[C@@H]1CN(Cc2ccco2)[C@@H]2CCCO[C@@H]21)c1cscn1`, the INHIBITION was 8.6%.

In the case of `O=C1CCC2(CCNCC2)CN1Cc1nnc2ccccn12`, the INHIBITION was 42.1%.

Turning to `Cc1nc(CN(C)CC2CCCN2c2cccnn2)oc1C` (centres undefined), the INHIBITION is -27.8%.

With `COCC(=O)N(Cc1cccc(C)c1)Cc1ccccc1OC`, the INHIBITION was 51.7%.

For `CC(NCc1cc(O)c2cccc(F)c2n1)c1ccccc1O` (centres undefined), the INHIBITION is 25%.

In the case of `CC(C)N1CCC2(CC1)CC(=O)N(Cc1cc(F)cc(F)c1)C2`, the INHIBITION stood at 35.1%.

For the compound `Cn1ncc(N2CCC(CNC3Cc4ccccc4C3)C2)cc1=O` (centres undefined), the INHIBITION is 58.7%.

With `O=S(=O)(c1cnccc1N1CCN(CCO)CC1)N1CCOCC1`, the INHIBITION was found to be 36.8%.

For `CCSCCC(C)N(C)C(=O)c1cc(C)no1` (centres undefined), the INHIBITION came to 55.2%.

Turning to `O=C(O)Cc1cn2cc(C(F)(F)F)ccc2n1`, the INHIBITION stood at 7.38%.

`c1cnc(N2C[C@H]3CCN(c4cccnc4)C[C@H]3C2)nc1`: the INHIBITION came to -0.113%.

Regarding `Cc1ccc(N2CC[C@H]3O[C@@H](C(=O)NCc4ccco4)CC[C@H]32)nn1`, the INHIBITION is 21.6%.

Take `Cc1ccc(OCC(O)COC2CCOCC2)c(Cl)c1` (centres undefined): the INHIBITION is listed as 71.3%.

With `O=C(N1CCOCC1)[C@@]12CCO[C@@H]1CCN(CC1CCC1)C2`, the INHIBITION was 22.2%.

Consider `Cc1cc(NC(=O)CCN2CCCC2Cn2cncn2)no1` (centres undefined), for which the INHIBITION worked out at 56.3%.

For `COc1ccccc1C(C)(C)NC(=O)c1cc(NC(C)=O)ccc1F`, the INHIBITION is -52.3%.

For the compound `O=C(NC[C@H]1OC[C@@H](NC2CCCCC2)[C@@H]1O)Nc1ccccc1`, the INHIBITION turned out to be 26%.

Turning to `Cc1ccc(C2CCCN(S(C)(=O)=O)C2)nc1` (centres undefined), the INHIBITION stood at 6.75%.

`COc1ccc(-c2nc(CCNC(=O)NCC3CCOC3)co2)cc1` (centres undefined): the INHIBITION is reported as 1.04%.

With `O=c1[nH]c2cn(-c3cccc(F)c3)c(=O)n2n1Cc1ccc(Cl)cc1`, the INHIBITION is recorded as 28.7%.

As to `CCOC(=O)N1CCN(c2nc(NC)c3ccccc3n2)CC1`, the INHIBITION stood at 45%.

With `CNS(=O)(=O)c1cccc(C(C)NCc2cccc(C)c2C)c1` (centres undefined), the INHIBITION was 52.6%.

With `COc1cc(C(C)=O)ccc1OCC(=O)c1cccn1C`, the INHIBITION is reported as 41.3%.

Consider `Cn1cc(-c2nnc3sc(C4CCC4)nn23)cn1`, for which the INHIBITION is reported as 25.2%.

For the compound `NC(=O)Cn1c(CO)cnc1SCC(=O)NCc1ccccc1`, the INHIBITION came out at 15%.

With `CN1CCN(c2cnn(CCn3cccn3)c(=O)c2)CC1`, the INHIBITION is 57.3%.

In the case of `Cc1cccc(NC(=O)c2sc(C)nc2C)n1`, the INHIBITION is -9.57%.

For the compound `Oc1cc(C2CCCN(Cc3cccs3)C2)nc(-c2ccccn2)n1` (centres undefined), the INHIBITION is on record as 81.5%.

As for `Fc1cccc(CN2C[C@@H]3CN(c4ncccn4)C[C@@H]3C2)c1`, the INHIBITION was determined as 28.5%.

In the case of `CN1CC(=O)N(c2cccnc2)CC12CCN(C(=O)c1cccn1C)C2` (centres undefined), the INHIBITION came out at -46.8%.

On to `COCCN1CCN(Cc2noc(C3CC3)n2)CC1C` (centres undefined), for which the INHIBITION is on record as 20.1%.

In the case of `CCc1cnc(N)nc1NCCCn1nc(C)nc1C`, the INHIBITION was determined as 14.6%.

For the compound `O=C(Nc1ccccc1OCCc1ccccn1)N1CCOCC1`, the INHIBITION is listed as -98.1%.

In the case of `CC1CCCCN1C(=O)c1n[nH]c(=O)c2ccccc12` (centres undefined), the INHIBITION is recorded as 60.2%.

As to `Cc1nc(N2CCC(CN3CCCC3)CC2)c2cnn(C)c2n1`, the INHIBITION turned out to be 57.2%.

As to `O=C(NC1CCCC1)C1(Cc2cc(C3CCOC3)no2)CCNCC1` (centres undefined), the INHIBITION worked out at 26.7%.

As to `COc1ncc(CN2C[C@@H]3C[C@@H](O)CN3C[C@@H]2Cc2ccccc2)cn1`, the INHIBITION is on record as 33.8%.

As for `CC(O)CN1CCN(C(=O)c2cnn(-c3ccc(Cl)cc3)c2)CC1` (centres undefined), the INHIBITION stood at 16.6%.

As to `CC(C)Cc1nc(CCn2cncn2)n(-c2ccc3c(c2)OCCO3)n1`, the INHIBITION stood at 41.2%.

As for `CCCn1ncc(C(=O)N2CCN(C3Cc4ccccc4C3)CC2)c1C`, the INHIBITION turned out to be -20.8%.

As for `COc1c(C2CCCN2C(=O)c2ccco2)c(C)nn1C` (centres undefined), the INHIBITION stood at 7.18%.

Turning to `CC(C)C1CN(c2cccc(C#N)n2)CCCN1CC1CC1` (centres undefined), the INHIBITION worked out at 33.9%.

In the case of `CCc1nc2c(c(C)c(C)n2Cc2cccnc2)c(N)c1C`, the INHIBITION amounted to 29.1%.

With `O=C([C@H]1CCCO1)N1CCC2(CC1)Cc1ccccc1CNC2=O`, the INHIBITION was 7.7%.

In the case of `Cc1cc(C)c(CNC(=O)NCC(O)c2cccc(F)c2)c(=O)[nH]1` (centres undefined), the INHIBITION is reported as 27.9%.

As to `O=C(CCc1ccccc1)NCC1CCN(Cc2cccs2)CC1`, the INHIBITION amounted to 51.9%.

On to `c1ccc(OCC2CC2)c(CNC2CCc3ncnn3C2)c1` (centres undefined), for which the INHIBITION worked out at 8.383%.

With `CCOCC(=O)NC1(c2cccc(Br)c2)CC1`, the INHIBITION stood at 45.1%.
